Rin1-Abl PPI inh = blocks binding of human Rin1 to Abl | inhibition, % at 7.35 µM | TR-FRET Rin1/Abl binding, biochemical | P00519+Q13671 | 360,000 compounds, 0.4% hits | AID 588664; in the data active means inhibition above about 5%, passing the limit was not always enough
LYPLA2 inh = counter-screen for PME1 inhibitors: inhibitors of human LYPLA2. recombinant LYPLA2, FP-Rh probe fluorescence polarization. inhibition, % at 5.9 µM. 320,000 compounds, 0.38% hits. O95372;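 active means inhibition above the screen-wide mean plus 3 SD, limit set per campaign, cut at about 26% in these data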;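 further: 0% = LYPLA2 with DMSO and 100% = wells lacking LYPLA2 enzyme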
PREPL inhibitor = inhibitors of human prolyl oligopeptidase-like enzyme PREPL; Q4J6C6; recombinant PREPL, fluorescence polarization activity-based probe; inhibition, % at 5.96 µM; 320,000 compounds, 0.68% hits; in the data active means inhibition above about 43%;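 further: 0% = enzyme with DMSO and 100% = wells lacking enzyme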
p97 inhibitor = human p97 ATPase inhibition; P55072; recombinant p97 ATPase, Kinase-Glo ATP luminescence, 3 h; inhibition, % at 8 µM; 220,000 compounds, 0.42% hits; in the data active means inhibition above about 15%;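 further: 0% = DMSO vehicle and 100% = wells lacking enzyme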
Target sequence (P55072 whole entry, looked up): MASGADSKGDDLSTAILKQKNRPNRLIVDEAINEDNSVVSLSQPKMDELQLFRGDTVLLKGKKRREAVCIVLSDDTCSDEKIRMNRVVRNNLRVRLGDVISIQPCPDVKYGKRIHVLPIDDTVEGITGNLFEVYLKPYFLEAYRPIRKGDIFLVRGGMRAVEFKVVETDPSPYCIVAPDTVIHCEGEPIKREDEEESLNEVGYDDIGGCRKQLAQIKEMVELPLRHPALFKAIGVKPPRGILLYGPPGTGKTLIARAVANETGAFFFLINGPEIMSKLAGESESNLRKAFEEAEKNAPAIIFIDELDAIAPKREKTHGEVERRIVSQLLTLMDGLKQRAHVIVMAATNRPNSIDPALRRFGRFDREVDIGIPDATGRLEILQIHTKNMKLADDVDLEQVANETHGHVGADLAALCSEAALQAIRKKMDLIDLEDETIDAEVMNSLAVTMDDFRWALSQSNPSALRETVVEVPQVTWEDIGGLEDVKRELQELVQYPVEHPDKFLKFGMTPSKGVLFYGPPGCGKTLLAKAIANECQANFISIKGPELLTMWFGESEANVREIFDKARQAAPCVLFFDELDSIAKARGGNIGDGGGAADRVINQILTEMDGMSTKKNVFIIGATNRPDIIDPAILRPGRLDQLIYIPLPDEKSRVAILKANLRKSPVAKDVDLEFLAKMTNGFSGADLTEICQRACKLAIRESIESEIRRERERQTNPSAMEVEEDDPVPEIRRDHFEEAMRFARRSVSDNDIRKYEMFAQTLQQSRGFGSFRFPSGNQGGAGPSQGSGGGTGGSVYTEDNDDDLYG
LYPLA1 counter = blocks human lysophospholipase 1, a PME1 counter-screen | recombinant LYPLA1, FP-Rh probe fluorescence polarization | inhibition, % at 5.9 µM | 320,000 compounds, 0.16% hits | AID 2174;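 active means inhibition above the mean of all tested compounds plus 3 SD, set per campaign, cut at about 14% in these data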;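 further: inhibitors block serine hydrolase probe labeling of LYPLA1 so polarization falls; 0% = enzyme with DMSO and 100% = wells lacking LYPLA1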
Hck Nef HTS = inhibitors of human Hck kinase activated by Nef | P08631 | Recombinant Hck-YEEI plus Nef, Z-Lyte FRET kinase assay | inhibition, % at 20 µM | 220,000 compounds, 0.68% hits;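 active means Hck-Nef kinase inhibition above about 50%, limit read from the data; inactive means inhibition below that limit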;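 further: 0% = DMSO with Hck plus Nef and 100% = Hck alone without Nef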
Hck-Nef confirm = Hck-Nef kinase inhibition, confirmation. calls only at 10 µM. Recombinant Hck-YEEI:Nef, Z-Lyte FRET kinase assay. AID 463188. 1,300 compounds, 28% hits. shares compounds with Hck Nef HTS;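 active means average inhibition of at least 50%, with Z-scores no higher than 3 in both the phospho-tyrosine peptide and fluorescence counterscreens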
Rin1-Abl confirm = confirmation of inhibitors of human Rin1-Abl interaction | 1,300 compounds, 49% hits | inhibition, % at 7.35 µM | shares compounds with Rin1-Abl PPI inh | TR-FRET Rin1-Abl binding, purified proteins
GFP quencher = quenches GFP fluorescence, counter-screen for Rin1-Abl inhibitors. shares compounds with Rin1-Abl PPI inh. inhibitors/quenchers counterscreen. inhibition, % at 6.75 µM. 1,300 compounds, 8.5% hits;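 further: ABL1-eGFP fusion protein alone without its partner RIN1-SBP; 0% = protein with vehicle and 100% = wells lacking protein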
* hit, by the source's call; i = inactive; . = not tested or not shown; + = active, no number. Sampled rows, rich in hits. Any-hit rate of the full collection: about 1.7%. Unless noted, no stated cut-off is given here; in the data, active means inhibition above about 6.5%; inactive means the rest.

SMILES | Rin1-Abl PPI inh | LYPLA2 inh | PREPL inhibitor | p97 inhibitor | LYPLA1 counter | Hck Nef HTS | Hck-Nef confirm | others
CC(=O)c1c(C)[nH]c(C(=O)CSc2nnc(-c3ccccc3)n2Cc2ccc3c(c2)OCO3)c1C | 0 | 6 | -3 | 2 | 0 | 64* | i
CCOC(=O)N1CCC2(CC1)C(C#N)=C(N)OC1=C2C(=O)CC(C)C1 (stereo not given) | 17* | 2 | -2 | 6 | -3 | -1 | . | Rin1-Abl confirm=0;GFP quencher=-2
CC(NC(=O)C(=O)c1cn(CC(=O)N2CCOCC2)c2ccccc12)c1ccccc1 (stereo not given) | 18* | 16 | -17 | . | 1 | . | . | Rin1-Abl confirm=-4;GFP quencher=1
Cc1ccc(NC(=O)CC2S/C(=N/N=C3/NC(=O)CS3)NC2=O)cc1 (stereo not given) | 0 | -1 | -2 | 5 | 0 | 12 | .
Cc1cc(=O)oc2cc(NS(=O)(=O)c3ccccc3)ccc12 | 2 | 1 | 7 | 9 | 0 | 114* | .
COC(=O)C1CCCCN1C(=O)c1cc(COc2cccc3cccnc23)on1 (stereo not given) | 1 | -11 | 1 | . | -3 | . | .
COCCN=c1scc(-c2ccco2)n1/N=C/c1ccc(O)c(O)c1O | 20* | -4 | 24 | 6 | -6 | 59* | + | Rin1-Abl confirm=13*;GFP quencher=11*
O=[N+]([O-])c1ccc(N/N=C/c2ccc(O)c(O)c2O)c(S(=O)(=O)N2CCOCC2)c1 | 14* | . | . | 7 | . | 117* | i | Rin1-Abl confirm=9.5*;GFP quencher=13*
COc1cc(O)c(C(C)=O)c(OC)c1 | -3 | . | . | . | . | . | .
CCOc1ccc(CCNC(=O)c2ccc(NC3=NC4CS(=O)(=O)CC4S3)cc2)cc1 (stereo not given) | 4 | -1 | 3 | . | -5 | . | .
COC(=O)c1sc(NC(=O)COc2cccnc2[N+](=O)[O-])c(C(=O)OC)c1C | 6 | -12 | 7 | . | -11 | . | .
CCCn1nc(NC(=O)C2CCCO2)c2cc3cccc(C)c3nc21 (stereo not given) | -4 | -2 | 4 | 0 | -1 | 52* | i
COc1ccc(CN(C(=O)CSc2nnc(-c3ccc(F)cc3)o2)c2ccc(F)cc2)cc1 | 1 | 7 | -6 | -3 | -1 | 77* | i
CN(C(=O)c1ccc(NC(=O)Cc2ccc(NC(=O)C3CCN(C(=O)CCc4ccccc4)CC3)cc2)cc1)C1CCCC1 | -1 | . | . | . | . | . | .
COc1ccccc1-c1csc(Nc2ccc(Oc3ccccc3)cc2)n1 | 4 | . | . | . | . | . | .
Cc1cccc(NC(=O)c2cc3c(s2)-c2c(C)cccc2OC3)n1 | -6 | -2 | 0 | 3 | -3 | 87* | .
COc1ccc(C2C3=C(CC(C)(C)CC3=O)Oc3ncn(CCO)c(=N)c32)cc1OC (stereo not given) | 14* | 4 | -3 | 2 | -2 | -2 | . | Rin1-Abl confirm=1;GFP quencher=0
CC(C)CNc1ncnc2c1ncn2[C@H]1CN(Cc2ccc(Cl)cc2)C[C@@H](CO)O1 | 18* | . | . | . | . | . | . | Rin1-Abl confirm=10*;GFP quencher=-2
O=C(N/N=C\c1ccc(F)cc1)c1ccc(Cn2cc(Br)c([N+](=O)[O-])n2)o1 | -3 | -5 | 26 | 2 | -9 | 62* | +
Cc1ccc(C)c2[nH]c(=O)c(C(c3nnnn3Cc3ccco3)N3CCc4ccccc4C3)cc12 (stereo not given) | 6.2* | 0 | 22 | 1 | -7 | 1 | . | Rin1-Abl confirm=0;GFP quencher=2
CCCCN(C)C(=O)c1ccc2c(c1)S(=O)(=O)c1ccccc1C2=O | 10* | 19 | 4 | . | 4 | . | . | Rin1-Abl confirm=-3;GFP quencher=2
C=CCc1cccc2cc(C(=O)O)c(=O)oc12 | 5 | -6 | 3 | 4 | 0 | -1 | .
CCN(CC)S(=O)(=O)c1cc(NC(=O)c2ccc3c(c2)NC(=O)C(C)S3)ccc1C (stereo not given) | 1 | -10 | -3 | . | -18 | . | .
C=CCOc1ccc(/C=C/C(=O)OCC(=O)NCc2cccs2)cc1 | 2 | -2 | 1 | . | 3 | . | .
Cc1ccc(N/C=C(/C#N)c2ccsc2)cc1 | -4 | 0 | 37 | -1 | 1 | 0 | .
SMILES | Rin1-Abl PPI inh | LYPLA2 inh | PREPL inhibitor | p97 inhibitor | LYPLA1 counter | Hck Nef HTS | Hck-Nef confirm | others
Oc1ccccc1-c1nc(NCc2ccco2)c2ccccc2n1 | -2 | -6 | 16 | 2 | -14 | -1 | .
S=C(NCc1ccc2c(c1)OCO2)NC1CCN(Cc2ccccc2)CC1 | 10* | -1 | 16 | . | -5 | . | . | Rin1-Abl confirm=11*;GFP quencher=1
O=C(Nc1ccc(N2CCN(C(=O)c3ccco3)CC2)c(Cl)c1)c1cccnc1 | -1 | 11 | 6 | 2 | 3 | 18 | .
CCCNC(=O)CN1C(=O)c2ccccc2Sc2ncccc21 | 0 | -2 | 4 | . | 0 | . | .
Cc1nn(C)c(C(=O)NNC(=S)NCc2ccccc2)c1Cl | 7.3* | . | . | . | . | . | . | Rin1-Abl confirm=-3;GFP quencher=0
CC(C)Cn1nc(NC(=O)C2CCCO2)c2cc3ccccc3nc21 (stereo not given) | -1 | 12 | -10 | -2 | 4 | 29 | .
COc1cc(/C=C(/C#N)c2ccc(F)cc2)ccc1OCc1ccc(C(=O)O)o1 | -1 | 9 | -11 | 2 | -1 | 55* | +
Cc1ccc(N(CC(=O)NC(C)(C)C)C(=O)CCC(=O)Nc2nccs2)c(C)c1 | -3 | . | . | . | . | . | .
N=C1S/C(=C\c2ccc(-c3cccc(Cl)c3)o2)C(=O)N1c1nccs1 | 1 | 2 | 1 | 3 | -2 | 51* | i
C=CCN=c1scc(-c2ccco2)n1/N=C/c1ccc(O)c(O)c1O | 11* | -11 | 16 | 10 | -10 | 56* | i | Rin1-Abl confirm=6;GFP quencher=7.3*
CNS(=O)(=O)c1cccc(C(=O)OCC(=O)N(CCC#N)c2ccccc2)c1 | 1 | -5 | -1 | 2 | 4 | 17 | .
CCOC(=O)N1CCN(C(=O)c2ccc(N(C)S(=O)(=O)c3ccc(C)cc3)cc2)CC1 | 5 | 1 | 18 | . | 0 | . | .
CCOC(=O)c1c(C)[nH]c(C)c1S(=O)(=O)N(C)CC(=O)N(C)Cc1ccccc1 | -2 | -2 | 13 | . | -5 | . | .
O=C(Cc1ccc(NC2=NC3CS(=O)(=O)CC3S2)cc1)NCc1ccc(Cl)cc1 (stereo not given) | 0 | 3 | -6 | . | -2 | . | .
COc1ccc(C)cc1N(CC(=O)Nc1ccc(S(=O)(=O)N2CCOCC2)cc1)S(C)(=O)=O | 2 | 3 | 1 | . | 2 | . | .
C=CCC[C@@H](Cc1ccc(F)cc1)C(=O)OC[C@H]1CCCN1C(=O)[C@@H](CC=C)CC(=O)N[C@H](CO)Cc1ccccc1 | 0 | . | 36 | . | . | . | .
O=C(O)c1sc2cc(C(F)(F)F)cnc2c1-c1ccccc1 | 0 | 0 | 2 | 0 | -3 | -1 | .
Cc1ccc(C2=NC(=O)/C(=C/c3cc(O)c(O)c(Br)c3)S2)cc1 | 8.5* | . | . | 31* | . | 50* | + | Rin1-Abl confirm=15*;GFP quencher=41*
COc1ccc(C)cc1NC(=O)CCNC(=O)Cn1cnc2ccccc2c1=O | 0 | 5 | 15 | . | -2 | . | .

Screens (PubChem)
